We go through 40 compounds from PubChem BioAssay (NCATS).

The source made the active and inactive calls. Calls come from the whole dose curve; as a rule, active = well fitted curve in the direction sought with a large enough effect; inconclusive = small, poorly fitted or top-dose-only effect, or another doubt; inactive = no such curve, though single readings can be large or run the other way.

Sequence of Thyrotropin receptor (Homo sapiens) (P16473 whole entry, looked up): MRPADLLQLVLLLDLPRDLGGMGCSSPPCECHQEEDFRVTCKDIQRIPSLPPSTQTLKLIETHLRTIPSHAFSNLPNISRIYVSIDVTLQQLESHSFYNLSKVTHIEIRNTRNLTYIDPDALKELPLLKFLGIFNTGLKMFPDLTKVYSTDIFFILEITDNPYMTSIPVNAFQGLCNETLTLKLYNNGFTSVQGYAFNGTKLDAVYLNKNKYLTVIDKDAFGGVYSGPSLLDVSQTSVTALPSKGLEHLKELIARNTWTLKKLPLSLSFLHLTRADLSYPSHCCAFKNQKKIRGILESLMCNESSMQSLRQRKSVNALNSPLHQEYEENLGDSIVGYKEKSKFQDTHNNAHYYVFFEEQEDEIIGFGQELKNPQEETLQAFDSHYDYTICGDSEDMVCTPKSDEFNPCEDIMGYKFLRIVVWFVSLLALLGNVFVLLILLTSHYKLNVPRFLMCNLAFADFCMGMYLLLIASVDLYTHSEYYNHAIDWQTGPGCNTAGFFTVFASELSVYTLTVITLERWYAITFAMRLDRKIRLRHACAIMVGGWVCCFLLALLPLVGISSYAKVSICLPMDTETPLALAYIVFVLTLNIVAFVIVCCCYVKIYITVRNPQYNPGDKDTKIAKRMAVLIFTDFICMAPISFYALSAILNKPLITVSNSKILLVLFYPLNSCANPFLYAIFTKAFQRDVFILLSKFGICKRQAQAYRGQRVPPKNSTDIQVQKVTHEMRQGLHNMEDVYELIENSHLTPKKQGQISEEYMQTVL

This experiment has as its target Thyrotropin receptor (Homo sapiens) (UniProt P16473). In words: qHTS Assay for Antagonists of the Thyroid Stimulating Hormone Receptor (AID 488980). The following applies: TSHR-expressing cells, cAMP antagonist read-out; series mostly up to 57.5 µM. From the text: TSH is an alpha/beta heterodimeric glycoprotein hormone secreted from the anterior pituitary gland which belongs to the glycoprotein hormone family. The actions of TSH are mediated by a seven-transmembrane receptor, which upon TSH binding couples preferentially to the G-alpha (s) protein (Gs), resulting in activation of adenylate cyclase and increase in cyclic adenosine 3', 5' monophosphate (cAMP). The TSH receptor (THSR) is mainly expressed in thyroid follicular cells and regulates their growth and function. This cell based assay was conducted on a TSHR transfected HEK 293 cell line, measuring cAMP stimulation using antibody-based Homogeneous Time Resolved Fluorescence (HTRF).
Our goal is to identify small molecules that will inhibit (antagonize) the thyroid-stimulating hormone receptor (TSHR), a member of the 7 transmembrane-spanning receptor (7TMR) family of cell surface receptors. TSHR-mediated hyperthyroidism is important in thyroid pathology. The development of small molecule antagonists of TSHR may lead to therapeutic approaches for TSHR-mediated hyperthyroidism caused by constitutively activating mutations or stimulating auto-antibodies associated with Graves' disease. Graves' disease is the leading cause of hyperthyroidism and is caused by autoantibodies that stimulate TSHR (TsAbs) causing thyroid growth and unregulated overproduction of thyroid hormones and existing treatments have liabilities (agranulocytosis). In addition, TSHRs are known to be expressed in multiple extrathyroidal tissues including bone, brain, kidney, testis, fat and cells of the immune system but the role of the TSHR in these tissues is not clear. Therefore, TSHR antagonists/inverse agonists could be used as probes of extrathyroidal TSHR function. Finally, TSHR inverse agonists, which are a subclass of antagonists that inhibit agonist-independent (or basal or constitutive) TSHR signaling, could be used to inhibit TSH-independent signaling in patients with recurrent or metastatic thyroid cancer who are receiving thyroid hormone to suppress TSH.
An anti cAMP antibody contains a fluorescent cryptate tag (excitation 337 nm; emission 620 nm) and the acceptor is cAMP-d2 (excitation 620 nm; emission 665 nm). When antibody and cAMP-d2 interact and are excited by a 337 nm light, a FRET occurs resulting in emission at 665 nm. The assay is competition between cAMP-d2 and cAMP (from the cell lysate). The homogeneous protocol allows for one step dispense after stimulation that is automation friendly.
Step, Parameter, Value, Description
1, Cells, 3 uL, 2000 TSHR freshly harvested cells/well 1536 TC treated White solid bottom plate (Cells resuspended in 10 mM HEPES buffered HBSS and 70 uM RO 20-1724)
2, Compound, 23 nL, Libraries and controls
3, Compound, 1 uL, EC80 TSH (4 nM final)
5, Reagent, 2 uL, cAMP antibody diluted 1:20 in lysis buffer
6, Time, 30 minutes, Room temperature
7, Detector, HTRF settings, Viewlux
(In general: Quantitative high-throughput screening tests each substance at several concentrations.)
Regarding `COCCc1ccc(OCC(O)CNC(C)C)cc1` (stereo not given), the outcome was inactive.

As to `CC1=C(C)C(=O)C(CCCCC#CCCCC#CCO)=C(C)C1=O`, the outcome was inactive. As for `Cc1nc2sccn2c(=O)c1CCN1CCC(=C(c2ccc(F)cc2)c2ccc(F)cc2)CC1`, the entry is “inactive”. For the compound `NC(N)=NC(=O)Cc1c(Cl)cccc1Cl`, the result was inactive. For `NC/C=C/C(=O)O` the value was “inactive”; for `c1cc(CN2CCCCC2)cc(OCCCNc2nc3ccccc3s2)c1`, “inactive”; for `COc1ccc(CCN(C)CCCC(C#N)(c2cc(OC)c(OC)c(OC)c2)C(C)C)cc1OC` (stereo not given), “inactive”. For `COCCOC(=O)C1=C(C)NC(C)=C(C(=O)OC(C)C)C1c1cccc([N+](=O)[O-])c1` (stereo not given) the value was “inactive”; for `CCCN(CCC)CCc1cccc2c1CC(=O)N2`, “inactive”; for `COCCCC/C(=N\OCCN)c1ccc(C(F)(F)F)cc1`, “inactive”. As for `CC1=NS(=O)(=O)c2cc(Cl)ccc2N1`, the entry is “inactive”; as for `O=C(O)CP(=O)(O)O`, “inactive”. In the case of `CCCOc1ccccc1-c1nc2n[nH]nc2c(=O)[nH]1`, the outcome was inactive. As for `O=C(CCNNC(=O)c1ccncc1)NCc1ccccc1`, the result was inactive. Turning to `COc1cc(Cc2cnc(N)nc2N)cc(OC)c1OC`, the outcome was inactive. As for `COC(=O)[C@@H](N)Cc1ccc(O)c(O)c1`, the entry is “inactive”; as for `C[N+](C)(C)CCOC(N)=O`, “inactive”; as for `C=CCc1ccccc1OCC(O)CNC(C)C` (stereo not given), “inactive”. For `CCCCNc1ccc(C(=O)OCCN(C)C)cc1` the value was “inactive”.

Consider `CN(C)C(=O)Oc1cccc([N+](C)(C)C)c1`, for which the outcome was inactive.

`CC(C(=O)O)c1ccc(CC2CCCC2=O)cc1` (stereo not given): the result was inactive. As for `CCc1c(C)[nH]c2c1C(=O)C(CN1CCOCC1)CC2` (stereo not given), the entry is “inactive”; as for `Nc1c2c(nc3ccccc13)CCCC2O` (stereo not given), “inactive”; as for `CNCCC(Oc1ccccc1OC)c1ccccc1` (stereo not given), “inactive”.

Take `O=C1NCN(c2ccccc2)C12CCN(CCCC(c1ccc(F)cc1)c1ccc(F)cc1)CC2`: the result was inactive. For `CC(N=C(NC#N)Nc1ccncc1)C(C)(C)C` (stereo not given) the value was “inactive”. As for `C(=C\c1ccccc1)/CN1CCN(C(c2ccccc2)c2ccccc2)CC1`, the entry is “inactive”; as for `NC(=O)c1ncn([C@@H]2O[C@H](CO)[C@@H](O)[C@H]2O)c1O`, “inactive”; as for `COC(=O)[C@H]1[C@H]2C[C@@H]3c4[nH]c5cc(OC)ccc5c4CCN3C[C@H]2C[C@@H](OC(=O)c2cc(OC)c(OC)c(OC)c2)[C@@H]1OC`, “inactive”.

For `O=C(O)CN(CCOCCOCCN(CC(=O)O)CC(=O)O)CC(=O)O`, the result was inactive. Take `c1ccc2c(c1)CCCC2C1=NCCN1` (stereo not given): the result was inactive. As for `C[C@]12C=CC(=O)C=C1CC[C@H]1[C@@H]3C[C@@H](O)[C@](O)(C(=O)CO)[C@@]3(C)C[C@H](O)[C@@]12F`, the entry is “inactive”. Consider `CCN1CCC[C@H]1CNC(=O)c1c(O)c(Cl)cc(Cl)c1OC`, for which the result was inactive. Regarding `C[C@]12CCC(=O)C=C1CC[C@@H]1[C@@H]2C(=O)C[C@@]2(C)[C@H]1CC[C@]2(O)C(=O)CO`, the result was inactive. As for `CCCNC(C)C(=O)Nc1ccccc1C` (stereo not given), the entry is “inactive”. For `CN/C(=C\[N+](=O)[O-])NCCSCc1ccc(CN(C)C)o1` the value was “inactive”; for `O=C(O)CCCCCCCC(=O)O`, “inactive”; for `CCOC(=O)C1=C(C)NC(C)=C(C(=O)OC)C1c1cccc([N+](=O)[O-])c1` (stereo not given), “inactive”. Turning to `CN(C)CCOC(=O)COc1ccc(Cl)cc1`, the outcome was inactive.

`CN1CCN(CC(=O)N2c3ccccc3C(=O)Nc3cccnc32)CC1`: the result was inactive.
